Hits are enriched below; roughly 19% of the tested compounds scored in any of these assays.
ELG1 DNA repair = ELG1-dependent DNA repair inhibition; AID 504467; 330,000 tested, 2.3% active; Potency, µM (titrated, usually from 46.1 µM), for the others: at the highest dose activity change, negative = inhibition, most hits filed as inhibitors; HEK293T ELG1-luciferase reporter, luminescence, 16 h; DNA damage induced by 5-fluorouridine; further: potency means the concentration at half of the fitted maximal effect; nearly all actives have a fitted effect of over 55% in size
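In this reporter screen, reduction of luminescence relative to DMSO vehicle indicated activity. Compounds and 5-fluorouridine were added together to 2,000 cells per well, incubated for 16 hr at 37 °C, then developed with ONE-Glo.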
TDP1 block = blocks human tyrosyl-DNA phosphodiesterase 1. recombinant TDP1, AlphaScreen DNA substrate cleavage. Potency, µM (doses to about 130 µM), without a hit: at the highest dose activity change, negative = inhibition, hits mostly inhibitors. 350,000 tested, 0.28% active. AID 485290; further: potency means the concentration at half of the fitted maximal effect; nearly all actives have a fitted effect of over 40% in size
Target sequence (Q9NUW8 whole entry, looked up): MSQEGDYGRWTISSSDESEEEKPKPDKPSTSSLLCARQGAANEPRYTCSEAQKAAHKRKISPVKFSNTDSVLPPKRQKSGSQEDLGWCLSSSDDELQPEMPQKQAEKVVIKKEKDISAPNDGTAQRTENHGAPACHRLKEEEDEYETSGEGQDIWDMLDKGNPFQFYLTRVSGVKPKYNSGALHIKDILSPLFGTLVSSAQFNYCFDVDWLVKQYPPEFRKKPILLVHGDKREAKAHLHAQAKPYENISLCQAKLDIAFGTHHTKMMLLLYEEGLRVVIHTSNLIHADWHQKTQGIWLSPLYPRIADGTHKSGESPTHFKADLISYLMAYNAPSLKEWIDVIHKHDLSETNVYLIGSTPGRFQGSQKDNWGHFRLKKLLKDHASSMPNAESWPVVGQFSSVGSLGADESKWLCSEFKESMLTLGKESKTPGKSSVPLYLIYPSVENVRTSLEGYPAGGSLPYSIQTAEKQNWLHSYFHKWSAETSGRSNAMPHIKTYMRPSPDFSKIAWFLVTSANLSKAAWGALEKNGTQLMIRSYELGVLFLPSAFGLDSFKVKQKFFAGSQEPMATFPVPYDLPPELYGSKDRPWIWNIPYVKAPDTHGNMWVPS
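Compounds were preincubated with Tdp1 (1 nM final) for 15 min at room temperature before substrate (15 nM final) started a 5 min reaction; beads (10 ug/ml final) were then added for 10 min before AlphaScreen detection.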
IL-1B inflam inh = blocks inflammasome-driven IL-1 beta release; THP-1 LPS/ATP IL-1B secretion, AlphaLISA, 16 h; hits give low values; AID 743279; 360,000 tested, 4.7% active; activity change, % at 57.5 µM; in the data active means activity change below about -50%; inconclusive means mostly about -30% to -49%
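Secreted IL-1B measured by AlphaLISA bead assay after 16 h compound exposure of THP-1 cells; compounds (final up to 57.5 uM) added 1 h before LPS (250 ng/mL) and ATP (1.25 mM) stimulation; lower signal means less secretion.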
TDP1 cell noCPT = qHTS for Inhibitors of human tyrosyl-DNA phosphodiesterase 1 (TDP1): qHTS in cells in absence of CPT | DT40 Tdp1-/- hTDP1 cells, no CPT, ATP luminescence, 48 h | Potency, µM (top dose mostly 46.2 µM), inactives show at the top dose activity change, negative = growth inhibition, hits mostly inhibitors | 420,000 tested, 15% active | AID 686978, 2013; further: potency means the concentration at half of the fitted maximal effect; nearly all actives have a fitted effect of over 55% in size
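Chicken DT40 Tdp1-/- cells stably complemented with human TDP1 were seeded at 400 cells/well with DMSO in place of 20 nM camptothecin. After compound pinning, cells grew at least 48 hr at 37 °C; viability read by CellTiter-Glo luminescence.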
TDP1 cell CPT = DT40-hTDP1 cell growth loss with CPT; chicken DT40 Tdp1-/-;hTDP1 cells + 20 nM CPT, ATP luminescence, 48 h; Potency, µM (titrated, usually from 46.2 µM), without a hit: at the highest dose activity change, negative = growth inhibition, actives largely listed as inhibitors; 420,000 tested, 12% active; AID 686979; further: potency means the concentration at half of the fitted maximal effect; nearly all actives have a fitted effect of over 55% in size
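Chicken DT40 Tdp1-/- cells complemented with human TDP1, 400 cells/well, exposed to compounds plus 20 nM camptothecin for at least 48 h at 37 C; viability read as ATP content by CellTiter-Glo luminescence.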
Giardia killer = Giardia lamblia killing; AID 540267; activity change, % at 7.66 µM, hits read low; Giardia lamblia trophozoite viability; 340,000 tested, 0.15% active; in the data active means activity change below about -80%; inconclusive means between about -30% and that limit;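 further: parasites exposed to compound for two days anaerobically before the ATP read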
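ATP-content bioluminescence gauges trophozoite survival. Cells (100/well) receive compound and incubate anaerobically for 48 hrs at 37 deg C; detection reagent follows for 15-30 min at room temperature.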
The depositor's hits bear a star; i = inactive; ? = inconclusive; nt = not tested or not shown; [ ] = remark or other dose. Unless noted, the call rests on the fitted dose curve; in most records, active means well fitted curve in the direction sought with a large enough effect; inconclusive means small, poorly fitted or top-dose-only effect, or another doubt; inactive means no such curve, though single readings can be large; an effect the other way counts as inactive or inconclusive. On the % scale 0 is the no-effect control and ±100 the full control effect.

SMILES	ELG1 DNA repair	TDP1 block	IL-1B inflam inh	TDP1 cell noCPT	TDP1 cell CPT	Giardia killer
COc1ccccc1-n1cnc2sc(C)c(C)c2c1=O	19%	nt	-4	2%	-16%	-15
COc1cc2c(cc1OC)C(c1ccccc1)N(C(=O)c1cccc(S(C)(=O)=O)c1)CC2 (centres undefined)	-4%	12%	-18	?	-2%	-8
CCOc1ccc(-c2noc([C@@H]3O[C@H](CO)[C@@H](O)[C@H]3O)n2)cc1	nt	nt	-58*	?	?	nt
CCC(C(=O)NC1CCCC1)N(C(=O)Cn1nnc(-c2ccc(OC)c(OC)c2)n1)c1cccc(O)c1 (centres undefined)	-8%	nt	1	-21%	-14%	-7
CCOc1ccccc1NC(=O)COC(=O)c1cccc(-c2ccc(OC(C)=O)cc2)c1	-10%	0%	i	26µM*	?	24
CCN=c1scc(-c2cccs2)n1/N=C/c1cc(OC)ccc1O	?	9%	-62*	21µM*	?	-1
CCOC(=O)c1csc(Nc2nc3ccc(F)cc3s2)n1	?	10%	110	9.2µM*	21µM*	-4
COc1ccc(CC(=O)Oc2ccc(C)cc2Br)cc1OC	5%	9%	-4	1%	-18%	-8
COc1cccc(CN2CC(C(=O)N3CCN(c4ccc(Cl)cc4)CC3)CCC2=O)c1 (centres undefined)	-13%	5%	i	21µM*	23µM*	0
CC(=O)Nc1cc(-c2ccc(C(=O)NC3CC3)cc2)cn2c(-c3cccc(C(C)=O)c3)cnc12	nt	nt	-19	23µM*	?	nt
COc1ccc(N2CCN(C(=O)c3ccc(Cl)c(S(=O)(=O)N4CCCC4)c3)CC2)cc1	?	4%	8	?	?	-2
Cc1nn(-c2nc3ccccc3s2)c(C)c1Oc1ccccc1O	?	2%	-79*	?	18µM*	1
S=C1NC2=C(CCC/C2=C\c2ccc(Cl)cc2)C(c2ccc(Cl)cc2)N1 (centres undefined)	-22%	4%	-26	23µM*	?	1
CC(C)Cn1nc(C(=O)N2CCc3ccccc32)c2ccccc2c1=O	?	-5%	-16	?	?	-6
Cc1ccc(S(=O)(=O)N2CC=C(C(=O)NCc3ccc(F)cc3)CC2)cc1	-3%	nt	nt	nt	nt	nt
O=C(Nc1cccc(C(F)(F)F)c1)C(Sc1ncnc2ccccc12)c1ccccc1 (centres undefined)	-9%	8%	-108*	21µM*	?	9
O=C(NCC1CCCO1)c1ccccc1OCc1ccc(Cl)cc1 (centres undefined)	-22%	1%	4	?	?	10
O=C(/C=C/c1ccc(F)cc1)Nc1cc(S(=O)(=O)N2CCOCC2)ccc1N1CCCC1	-12%	5%	-22	?	-20%	5
CC(C)n1cnc2cc(NCc3nc4ccccc4n3C)ccc21	?	3%	-9	-14%	-10%	-13
CC(C)(C)NC(=O)C[C@H]1C[C@H](C(=O)N2CCOCC2)[C@@]2(C)c3[nH]c4ccc(Cl)cc4c3CCN2C1=O	2%	1%[56.1 µM]	-5	-28%	-10%	15
CC(NC(=S)NC(=O)c1cccs1)c1ccccc1 (centres undefined)	-11%	3%	?	18µM*	-6%	-11
CC(=O)Nc1ccc(NS(=O)(=O)c2cc(-c3cnc(C4CC4)o3)ccc2C)cc1	?	-1%	41	2.3µM*	2.9µM*	3
Cc1onc(-c2c(F)cccc2Cl)c1C(=O)Nc1sc2c(c1C#N)CCC(C(C)(C)C)C2 (centres undefined)	?	-2%[56.1 µM]	?	16µM*	?	-12
CC(OC(=O)c1ccccc1NS(=O)(=O)c1cccc(C(F)(F)F)c1)C(=O)N(C)Cc1ccccc1 (centres undefined)	-18%	-3%	-23	23µM*	?	15
Cc1cccc(NC(=S)NC2CC3CCCC(C2)N3Cc2ccccc2)c1C (centres undefined)	0%	2%	-28	?	16µM*	-8
SMILES	ELG1 DNA repair	TDP1 block	IL-1B inflam inh	TDP1 cell noCPT	TDP1 cell CPT	Giardia killer
O=S(=O)(NCCNc1nc(-c2ccco2)nc2ccccc12)c1ccccc1	nt	3%	nt	nt	nt	nt
O=C(OCC(=O)N1CCCC1)c1c2c(nc3ccccc13)CCCCC2	3%	4%	47	?	?	?
COC(=O)[C@]12CCCCC=C1N(Cc1cccc3ccccc13)C(=O)[C@H](CC(=O)NCc1cccc3ccccc13)C2	nt	nt	-19	?	?	nt
CC1=C(C(=O)N2CCOCC2)CC(CC(=O)NCc2ccco2)C(=O)N1Cc1ccc(C(C)(C)C)cc1 (centres undefined)	nt	nt	-16	21µM*	29µM*	nt
CCOC(=O)C1CCCN(CC(=O)N(C)c2c(N)n(Cc3ccccc3)c(=O)[nH]c2=O)C1 (centres undefined)	13%	-1%	-14	-8%	4%	4
CS(=O)(=O)c1cccc(S(=O)(=O)N2CCCCCC2)c1	18%	3%	-2	10%	2%	-11
COc1ccc(Cl)cc1NC(=O)COC(=O)C1=NNC(=O)CC1	14%	2%	51	3%	-5%	-10
CCOC(=O)C1=C(O)/C(=C/c2cc(OC)c(OC)c(OC)c2)SC1=Nc1ccc(OC)cc1	?	4%	-10	21µM*	?	12
Oc1cccc(C2c3[nH]c4ccccc4c3CCN2Cc2ccoc2)c1 (centres undefined)	-9%	0%	-4	-25%	-26%	-1
O=C(c1ccc(=O)[nH]n1)N1CCN(S(=O)(=O)c2ccc3ccccc3c2)CC1	16µM*	5%	2	-21%	4%	6
CCCCNC(=S)NCC(c1ccccc1)c1c[nH]c2ccccc12 (centres undefined)	-28%	nt	-19	?	12%	-4
Cc1cccc(NC(=O)CCC(=O)N/N=C/c2cc([N+](=O)[O-])ccc2O)c1	?	7%	0	?	?	-9
COc1cc(OC)c(NC(=O)C2CCCN(c3ncnc4c3nc3n4CCCCC3)C2)cc1Cl (centres undefined)	nt	1%	nt	15µM*	?	nt
CCOC(=O)c1nn(-c2ccc(OC)cc2)c(=O)c2c(NC(=O)Cc3ccccc3)scc12	nt	-1%	nt	nt	nt	nt
CC(O)(c1ccccc1)c1nc(-c2cccc(C(=O)O)c2)cs1 (centres undefined)	nt	nt	29	-11%	-21%	nt
O=C(c1ccc(S(=O)(=O)Cc2ccccc2F)c([N+](=O)[O-])c1)N1CCCC1	20%	2%	-103*	?	18µM*	5
NC(=O)Nc1ccc(Nc2ccccc2)cc1	?	5%	10	-28%	?	-12
CCn1nc(C(C)C)cc1C(=O)N1CCCC(CO)(Cc2ccc(F)cc2F)C1 (centres undefined)	?	1%	28	?	23µM*	21

Screening data: PubChem BioAssay, National Center for Advancing Translational Sciences (NCATS)
